Screening results: PubChem BioAssay, several laboratories
GALR2 antag = GALR2 antagonists in receptor-expressing cells, primary screen. Galanin receptor type 2 (Homo sapiens), O43603. antagonist mode. inhibition, % at 4 µM. 140,000 tested, 0.39% active. AID 828, 2007; in the data active = inhibition above about 27%;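 note: cells stimulated with galanin 1-16 at roughly its EC80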
S1P2 blocker = human S1P2 receptor antagonists, primary screen, cell-based; Sphingosine 1-phosphate receptor 2 (Homo sapiens), O95136; cell-based S1P2 antagonist assay, inhibition at 5 uM; inhibition, % at 5 µM; 97,000 tested, 0.21% active; AID 736, 2007; in the data active = inhibition above about 45%;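 note: CRE beta-lactamase reporter cells expressing human S1P2 stimulated with S1P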
Target sequence (O95136 whole entry, looked up): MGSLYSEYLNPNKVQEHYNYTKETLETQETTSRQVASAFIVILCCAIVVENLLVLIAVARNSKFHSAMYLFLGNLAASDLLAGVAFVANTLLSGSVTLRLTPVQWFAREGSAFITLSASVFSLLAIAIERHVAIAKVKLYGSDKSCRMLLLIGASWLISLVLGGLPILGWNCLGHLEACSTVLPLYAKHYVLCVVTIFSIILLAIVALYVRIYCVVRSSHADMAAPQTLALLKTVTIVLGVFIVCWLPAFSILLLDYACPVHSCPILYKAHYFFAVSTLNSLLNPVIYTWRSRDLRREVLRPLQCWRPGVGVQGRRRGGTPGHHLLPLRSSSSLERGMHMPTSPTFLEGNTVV
PostGolgi ctrl = growth inhibition of yeast control strain, primary screen, counter-screen for post-Golgi transport modulator project. efflux-deficient yeast background strain, growth absorbance A615, 16 h. inhibition, % at 10 µM. 98,000 tested, 5% active. AID 738, 2007
PostGolgi yeast = phenotypic screen on post-Golgi transport, primary screen; inhibition, % at 10 µM; AID 739, 2007; 98,000 tested, 0.9% active; post-Golgi transport phenotypic cell assay;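 note: yeast cells grown in 1536-well plates; yeast grown about 18 h at 30C before absorbance read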
GALR2 agonist = GALR2 receptor agonists, primary screen, cell-based. GALR2-expressing cells, agonist activation read-out. 140,000 tested, 0.48% active. AID 803, 2007. Galanin receptor type 2 (Homo sapiens), O43603. activation, % (concentration not given with the values); in the data active = activation above about 5%, passing the limit was not always enough
S1P2 agonist = S1P2 receptor agonists, primary screen, cell-based; 97,000 tested, 0.46% active; Sphingosine 1-phosphate receptor 2 (Homo sapiens), O95136; AID 729, 2007; activation, % at 4.5 µM; S1P2-expressing cell line, agonist reporter read-out; in the data active = activation above about 16%
Hits are given with their value. The sample as a whole holds a higher share of hits than the screen did. Cut-off read from the data, not from the text of the source, unless noted: active = inhibition above about 30%; inactive = the rest.

Screening Cn1cc(C(=O)c2ccc(Cl)cc2)cc1-c1nc2ccccc2n1C returned GALR2 antag inactive, S1P2 blocker inactive, PostGolgi ctrl 40, PostGolgi yeast inactive, GALR2 agonist inactive and S1P2 agonist inactive.
`Nc1c(S(=O)(=O)c2ccccc2)c2nc3ccccc3nc2n1Cc1ccco1` gave GALR2 antag inactive, S1P2 blocker inactive, PostGolgi ctrl 30, PostGolgi yeast inactive, GALR2 agonist inactive and S1P2 agonist inactive.
For O=C(/C=C/c1cccc([N+](=O)[O-])c1)NCCSCc1cccc(Cl)c1 the results were GALR2 antag inactive and GALR2 agonist inactive.
`CN1CCc2nc3sc(C(=O)C45CC6CC(CC(C6)C4)C5)c(N)c3cc2C1` gave GALR2 antag inactive, S1P2 blocker inactive, PostGolgi ctrl 95, PostGolgi yeast 100, GALR2 agonist inactive and S1P2 agonist inactive.
Screening O=C(c1cccc(-c2nnc(-c3ccccc3)o2)c1)N1CCCCCC1 returned GALR2 antag inactive, S1P2 blocker inactive, PostGolgi ctrl inactive, PostGolgi yeast inactive, GALR2 agonist inactive and S1P2 agonist inactive.
For O=S(=O)(c1ccc(OCC(O)CN2CCN(c3ccccc3O)CC2)cc1)N1CCOCC1 (configuration not stated) the results were GALR2 antag inactive, S1P2 blocker inactive, PostGolgi ctrl 45, PostGolgi yeast inactive, GALR2 agonist inactive and S1P2 agonist inactive.
`Cc1ccn2c(NCc3ccc4c(c3)OCO4)c(-c3ccc(O)cc3)nc2c1` gave GALR2 antag inactive, S1P2 blocker inactive, PostGolgi ctrl 36, PostGolgi yeast inactive, GALR2 agonist inactive and S1P2 agonist inactive.
O=C(Nc1ccccc1)C1=C(O)CC(c2ccoc2)CC1=Nc1ccccc1 (configuration not stated) was read as GALR2 antag inactive, S1P2 blocker inactive, PostGolgi ctrl 46, PostGolgi yeast inactive, GALR2 agonist inactive and S1P2 agonist inactive.
For Cn1c(=O)c2ncn(CC(=O)NCCOc3ccccc3)c2n(C)c1=O the results were GALR2 antag inactive, S1P2 blocker inactive, PostGolgi ctrl inactive, PostGolgi yeast 30.4, GALR2 agonist inactive and S1P2 agonist inactive.
`COc1ccc(-c2cc(C3CCN(c4cc(Cl)nc(N)n4)CC3)[nH]n2)cc1` gave GALR2 antag inactive, S1P2 blocker inactive, PostGolgi ctrl 42, PostGolgi yeast inactive, GALR2 agonist inactive and S1P2 agonist inactive.
CCCCC1CC1C(=O)Nc1ccc(OC)c(OC)c1 (configuration not stated) was read as GALR2 antag inactive, PostGolgi ctrl 37, PostGolgi yeast inactive and GALR2 agonist inactive.
Screening CN(C)CCSc1nnc2sc3ccccc3n12 returned GALR2 antag inactive, S1P2 blocker inactive, PostGolgi ctrl inactive, PostGolgi yeast inactive, GALR2 agonist inactive and S1P2 agonist inactive.
Screening O=C1OC(c2cccc([N+](=O)[O-])c2)C2(CCCC2)C(=O)C12CCCCC2 (configuration not stated) returned GALR2 antag inactive and GALR2 agonist inactive.
For COc1ccc(Cn2nnnc2C(c2cc3cc(C)ccc3[nH]c2=O)N2CCOCC2)cc1 (configuration not stated) the results were GALR2 antag inactive, S1P2 blocker inactive, PostGolgi ctrl 44.0, PostGolgi yeast inactive, GALR2 agonist inactive and S1P2 agonist inactive.
O=C(NCc1ccc2c(c1)OCO2)c1cccc(S(=O)(=O)N2CCOCC2)c1 was read as GALR2 antag inactive, S1P2 blocker inactive, PostGolgi ctrl inactive, PostGolgi yeast inactive, GALR2 agonist inactive and S1P2 agonist inactive.
Cc1cccc(OCCn2c(CCCO)nc3ccccc32)c1 was read as GALR2 antag inactive, S1P2 blocker inactive, PostGolgi ctrl 30.3, PostGolgi yeast inactive, GALR2 agonist inactive and S1P2 agonist inactive.
COc1ccc(C(=O)CSc2nc3ccc([N+](=O)[O-])cc3[nH]2)cc1 was read as GALR2 antag inactive and GALR2 agonist inactive.
`COC(=O)c1ccc(C(=O)OC)c(-n2c(=O)c3ccccc3c3ccccc3c2=O)c1` gave GALR2 antag inactive and GALR2 agonist inactive.
For CCOc1ccccc1CNC(=O)CCN1C(=O)COc2ccccc21 the results were GALR2 antag inactive, S1P2 blocker inactive, PostGolgi ctrl 44, PostGolgi yeast inactive, GALR2 agonist inactive and S1P2 agonist inactive.
Cc1ccccc1-c1nc(CS(=O)(=O)CC(=O)Nc2cc(F)ccc2F)c(C)o1 was read as GALR2 antag inactive, PostGolgi ctrl 92.2, PostGolgi yeast inactive and GALR2 agonist inactive.
For Cc1cc(C(=O)Cn2nnc3ccccc3c2=O)c(C)n1Cc1cccs1 the results were GALR2 antag inactive, S1P2 blocker inactive, PostGolgi ctrl inactive, PostGolgi yeast inactive, GALR2 agonist inactive and S1P2 agonist inactive.
`Nc1c2c(nc3sc4c(c13)CCCC4)CCCCCC2` gave GALR2 antag inactive and GALR2 agonist inactive.
CN(C)CC1CCCCC1C1(O)c2ccccc2CSc2sccc21 (configuration not stated) was read as GALR2 antag inactive, S1P2 blocker inactive, GALR2 agonist inactive and S1P2 agonist inactive.
Screening CCOC(=O)CS(=O)(=O)c1nc(-c2ccccc2)cc(C(F)(F)F)n1 returned GALR2 antag 59.1, S1P2 blocker inactive, GALR2 agonist inactive and S1P2 agonist inactive.
`COC(=O)c1ccc2c(c1)NC(=O)C(N1CCOCC1)S2` (configuration not stated) gave GALR2 antag inactive, S1P2 blocker inactive, PostGolgi ctrl inactive, PostGolgi yeast inactive, GALR2 agonist inactive and S1P2 agonist inactive.
Cc1ccc(C(=O)NCCSc2ccc(Cl)cc2)cc1[N+](=O)[O-] was read as GALR2 antag inactive, S1P2 blocker inactive, PostGolgi ctrl 35.6, PostGolgi yeast inactive, GALR2 agonist inactive and S1P2 agonist inactive.
Screening Clc1ccc(CSc2ncccn2)cc1 returned GALR2 antag inactive, S1P2 blocker inactive, PostGolgi ctrl inactive, PostGolgi yeast inactive, GALR2 agonist inactive and S1P2 agonist inactive.
`CCCCSC1=C(C#N)C(c2ccccc2C)CC(=O)N1` (configuration not stated) gave GALR2 antag inactive, S1P2 blocker inactive, PostGolgi ctrl 33.4, PostGolgi yeast inactive, GALR2 agonist inactive and S1P2 agonist inactive.
For COc1ccc(C(=O)c2ccc(OC)c(OC)c2)cc1OC the results were GALR2 antag inactive, S1P2 blocker inactive, PostGolgi ctrl inactive, PostGolgi yeast inactive, GALR2 agonist inactive and S1P2 agonist inactive.
For Cc1cc(OC(C)C)c2c(-c3ccccc3)cc(=O)oc2c1 the results were GALR2 antag inactive, S1P2 blocker inactive, PostGolgi ctrl inactive, PostGolgi yeast inactive, GALR2 agonist inactive and S1P2 agonist inactive.
For CN1CCN(CC(=O)N2CCn3c4c(c5cc(C6CCCCC6)ccc53)CCCC42)CC1 (configuration not stated) the results were GALR2 antag inactive, S1P2 blocker inactive, PostGolgi ctrl 86, PostGolgi yeast 53, GALR2 agonist inactive and S1P2 agonist inactive.
`CC(C)(C)[C@]1(O)CCN2C[C@H]3c4ccccc4CCc4cccc(c43)[C@@H]2C1` gave GALR2 antag inactive and GALR2 agonist inactive.
